Results: the supplement of paper PMC13380429

Tested on: Vero E6 infected with SARS-CoV-2
Test: morphology score (similarity to uninfected cells); higher = more like uninfected cells
Details: 24 h

| Structure (SMILES) | morphology score |
| --- | --- |
| CN(C)Cc1cccc(N=C(c2ccccc2)c2c(O)[nH]c3cc(C(=O)N(C)C)ccc23)c1 (10 µM) | -0.271 |
| C/C=C/c1cc(OC)c(OC)cc1OC [alpha-asarone] (10 µM) | 0.0292 |
| CC(C)/N=c1\cc2n(-c3ccc(Cl)cc3)c3ccccc3nc-2cc1Nc1ccc(Cl)cc1 [clofazimine] (10 µM) | 0.422 |
| C#CCN(C)Cc1ccccc1 [pargyline] (10 µM) | 0.0803 |
| CC(C)C[C@@H]1NC(=O)[C@@H](C(C)C)NC(=O)[C@@H]2CCCN2C(=O)[C@@H](CC(=O)O)NC(=O)[C@@H](Cc2c[nH]c3ccccc23)NC1=O (10 µM) | 0.163 |
| FC(F)(F)C(F)(F)C(F)(F)N(C(F)(F)C(F)(F)C(F)(F)F)C(F)(F)C(F)(F)C(F)(F)F [perfluamine] (10 µM) | 0.16 |
| Cc1ccc(F)cc1C(=O)Nc1ccc(C(=O)N2Cc3cccn3Cc3ccccc32)c(Cl)c1 [lixivaptan] (10 µM) | 0.0414 |
| NCCNCCNCCN [trientine] (10 µM) | -0.00487 |
| NC(N)=Nc1nc(CSCC/C(N)=N/S(N)(=O)=O)cs1 [Famotidine] (10 µM) | -0.0119 |
| Cc1cc(C)c2c(N)c(C(=O)NCc3ccc(Cl)cc3)sc2n1 (10 µM) | 0.0846 |
| OC(c1ccc(-c2ccc(CN3CCN(Cc4ccncc4)CC3)cc2)c(F)c1)(C(F)(F)F)C(F)(F)F (10 µM) | -0.228 |
| C[C@@H]1COCCN1c1cc(C2([S@](C)(=N)=O)CC2)nc(-c2ccnc3[nH]ccc23)n1 (0.833333 µM) | 0.0164 |
